Reference: PubChem BioAssay AID492972 (The Scripps Research Institute Molecular Screening Center, 2010)
The campaign covered roughly 340,000 compounds. About 930 (0.27%) were called active.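 How the source made its calls: active means inhibition above the screen-wide average of all tested compounds plus 3 SD (cut at about 25% in these data); inactive means the rest.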 The sample as a whole holds a higher share of actives than the screen did.

target: Platelet-activating factor acetylhydrolase IB subunit alpha1 (Homo sapiens) (UniProt Q15102); assay: PAFAH1B3 enzyme inhibitors, primary screen, biochemical, fluorescence polarization, human (AID 492972); settings: recombinant PAFAH1B3, FP-rhodamine probe, at 3.39 µM, hits give high values;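 further: 0% = enzyme with DMSO only and 100% = wells lacking PAFAH1B3 protein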
Sequence (Q15102 whole entry, looked up): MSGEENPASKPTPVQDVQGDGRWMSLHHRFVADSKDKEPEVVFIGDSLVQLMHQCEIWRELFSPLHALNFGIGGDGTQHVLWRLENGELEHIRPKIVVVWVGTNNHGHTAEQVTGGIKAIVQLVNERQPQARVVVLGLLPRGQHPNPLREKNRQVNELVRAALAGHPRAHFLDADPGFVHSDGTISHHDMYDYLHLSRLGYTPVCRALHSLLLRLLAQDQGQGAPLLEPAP

| SMILES | inhibition |
| --- | --- |
| O=C(Nc1ccc(Br)cc1)C1CCC(=O)N1Cc1ccccc1Cl (stereo not given) | 7.1% (inactive) |
| Cc1ccc(C)c(NC(=O)NNC(=O)c2ccc3ccccc3c2O)c1 | 39.8% (active) |
| CNC(=S)N/N=C/c1cn(Cc2ccc(C)cc2)c2ccccc12 | 3.79% (inactive) |
| O=C(CN1CCN(C(=O)c2ccco2)CC1)Nc1ccc(Cl)c(C(F)(F)F)c1 | 8.31% (inactive) |
| Fc1c(F)c(C(F)(F)F)c(F)c(F)c1N1CCN(c2ccc3nnc(C(F)(F)F)n3n2)CC1 | 6.38% (inactive) |
| Cc1cc(OCCN2CCCC2)cc(C(C)C)c1 | 3.65% (inactive) |
| COc1ccc(S(=O)(=O)N2CCOCC2)cc1NC(=O)Cc1coc2cc(C)ccc12 | 9.79% (inactive) |
| CC(NC(=O)c1ccccc1)C(=O)Nc1ccccc1 (stereo not given) | 3.87% (inactive) |
| CC(C)N(C)C(=O)CCc1nnc(CCc2c[nH]c3ccccc23)o1 | 1.11% (inactive) |
| O=C(c1cc2cc(Br)cc(Br)c2oc1=O)N1CCOCC1 | 0.41% (inactive) |
| CCCCNC(=O)N(O)C1N(/N=C/c2ccccc2O)C(=S)SC1(C)C (stereo not given) | -1.86% (inactive) |
| CCOC(=O)c1ccn(-c2nc(-c3ccco3)cc(C(F)(F)F)n2)n1 | 1.73% (inactive) |
| O=C(NCc1cccnc1)c1ccc(CS(=O)(=O)c2ccc(Br)cc2)o1 | 2.95% (inactive) |
| Cc1ccc(S(=O)(=O)NNC(=O)Nc2cccc3ccccc23)cc1 | 3.24% (inactive) |
| N#C/C=C1\Sc2ccccc2C(=O)N1CC(=O)N1CCN(S(=O)(=O)c2ccccc2)CC1 | 5.99% (inactive) |
| CCCCNC(=O)N(O)C1N(/N=C/c2ccc(N(C)C)cc2)C(=S)SC1(C)C (stereo not given) | 40.5% (active) |
| C[C@H](NC(=O)c1ccccc1Cl)C(=O)OCC(=O)N1CCN(c2ccccc2)CC1 | 2.77% (inactive) |
| CCOc1cccc(/C=N/N2C(=O)CSC2=S)c1O | 13.7% (inactive) |
| CC(NC(=O)COc1cccnc1[N+](=O)[O-])c1ccc(Cl)cc1Cl (stereo not given) | 9.45% (inactive) |
| O=C(NN=Cc1ccccc1O)NN=Cc1ccccc1O | 7.65% (inactive) |
| C/C(=N\Nc1ccc(Cl)nn1)c1ccccc1O | 4.6% (inactive) |
| O=C1C(Cl)=C(Oc2ccccc2)C(=O)c2ccccc21 | 37.3% (active) |
| CC(C)c1ccc(NC(=O)[C@@H](NC(=O)N2CC(=O)Nc3ccccc32)C(C)C)cc1 | 6.6% (inactive) |
| CCCCCC(=O)Nc1ccc(-c2cn3cccnc3n2)cc1 | 8.1% (inactive) |
| Cc1cccnc1CCNC(=O)C1CCC(=O)N(Cc2cccc(F)c2)C1 (stereo not given) | 2.19% (inactive) |
